Screening data from PubChem.
aDG glyco up: alpha-DG glycosylation activation. Pro5-aDG cells, alpha-DG glycosylation AlphaScreen (IIH6); 0% Pro5, 100% B10-LARGE cell signal. activation, % at 10 µM. 0.22% of 360,000 active. AID 624168;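 active = activation of at least 8% versus controls, or a plate z-score of at least 8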;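 also: Pro5 are CHO cells carrying HIG-tagged alpha-DG that lacks glycosylation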
GRIN3A LBD mod: NR3A (human) ligand-binding domain modulation; NR3A LBD differential scanning fluorimetry, Tm shift; 0% = protein alone, 100% = glycine-bound protein; Tm shift relative to glycine control, % at 25 µM; 2.5% of 340,000 active; AID 1259313;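 active = melting temperature shift of at least 10% of the positive control shift, at one fixed dose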
FAS-TE inh: FAS thioesterase (human) inhibition | P49327 | recombinant FAS-TE, OMFH fluorogenic substrate, fluorescence endpoint | inhibition, % at 15 µM | 0.67% of 360,000 active;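 active = compounds whose normalised, plate-corrected inhibition of enzyme fluorescence in the single-dose primary screen is 50% or more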
ADAM17 inh: inhibits human ADAM17. P78536. recombinant ADAM17, EDANS/DABCYL FRET peptide cleavage. inhibition, % at 6.95 µM. 0.83% of 370,000 active. AID 720648;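 active = inhibition above the mean of compounds lying between control limits plus 3 SD, set per campaign, cut at about 8.5% in these data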
Target sequence (P78536 215-824 limits assumed): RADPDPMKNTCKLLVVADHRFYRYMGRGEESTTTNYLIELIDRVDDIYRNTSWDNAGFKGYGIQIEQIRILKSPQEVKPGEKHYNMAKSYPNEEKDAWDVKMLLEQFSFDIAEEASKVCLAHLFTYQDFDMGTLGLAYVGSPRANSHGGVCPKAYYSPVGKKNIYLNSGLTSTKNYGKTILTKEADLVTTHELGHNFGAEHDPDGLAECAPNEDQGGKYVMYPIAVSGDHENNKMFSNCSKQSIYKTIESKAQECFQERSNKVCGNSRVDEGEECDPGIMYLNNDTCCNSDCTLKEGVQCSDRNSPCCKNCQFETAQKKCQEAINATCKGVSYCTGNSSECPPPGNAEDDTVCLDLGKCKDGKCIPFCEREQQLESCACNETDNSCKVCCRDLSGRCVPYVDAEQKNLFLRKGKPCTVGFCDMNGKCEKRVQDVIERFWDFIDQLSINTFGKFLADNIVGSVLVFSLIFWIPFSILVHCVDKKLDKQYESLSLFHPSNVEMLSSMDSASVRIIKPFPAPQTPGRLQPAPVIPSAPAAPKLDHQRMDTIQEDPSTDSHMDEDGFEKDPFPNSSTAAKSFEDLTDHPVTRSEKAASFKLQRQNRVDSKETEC
ADAM10 inh: inhibitors of human ADAM10; O14672; recombinant ADAM10, EDANS/DABCYL FRET peptide cleavage, 3 h; inhibition, % at 7 µM; 0.62% of 370,000 active; AID 720582;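 active = inhibition above a per-campaign cutoff equal to the mean of compounds falling between control-based bounds plus 3 SD, cut at about 20% in these data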
FAS-TE conf: confirmation of human fatty acid synthase thioesterase inhibitors; shares compounds with FAS-TE inh; recombinant FAS-TE, OMFH fluorogenic substrate, fluorescence; inhibition, % at 15 µM; 45% of 2,300 active; AID 624325;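 active = compounds inhibiting the enzyme by at least 50% at 15 µM in any one of the replicates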
Each line names hits and unclear results; the compound was inactive in the other large screens (follow-up assays come after a bar, where shown). This is a sample that favours compounds with a hit; in the whole collection about 4% have one here.

O=C(COc1ncnc2ccccc12)Nc1ccc(Cl)c([N+](=O)[O-])c1	FAS-TE inh 68 | FAS-TE conf 66
CCOc1ccc(C(C)NC(=O)Nc2ccccc2C(=O)OC)cc1 (configuration not stated)	none
N#Cc1c(/N=C/c2ccc(-c3ccc(C(=O)O)c(Cl)c3)o2)sc2c1CCCC2	FAS-TE inh 50 | FAS-TE conf inactive
CC[N+](CC)(CC)CCC(O)(c1ccccc1)C1CCCCC1 (configuration not stated)	none
O=C(N/N=C/c1ccc(Sc2ccccn2)o1)c1cccc([N+](=O)[O-])c1	none
O=S(=O)(Cc1ccc(Cl)cc1)NCC1CCCO1 (configuration not stated)	none
COC(=O)CC(NC(=O)Nc1ccc(C)cc1)c1cccc([N+](=O)[O-])c1 (configuration not stated)	FAS-TE inh 53 | FAS-TE conf 65
COC(=O)C1=C(C(=O)OC)[C@@H]2N(Cc3ccccc3)c3ccccc3[C@@]23C[C@@H](C(=O)OC)N(C(=O)CC(C)C)C3=N1	FAS-TE inh 77 | FAS-TE conf inactive
CCOc1ccc(CCN2C(=S)N([C@@H](Cc3ccccc3)CN3CCCC3CN3C(=S)NC[C@@H]3Cc3ccccc3)C[C@@H]2Cc2ccc(O)cc2)cc1 (some centres not stated)	none (no result: GRIN3A LBD mod)
CCCCOc1ccc(-c2c(C#N)c(N)nc(SCC(N)=O)c2C#N)cc1	GRIN3A LBD mod 17, FAS-TE inh 76 | FAS-TE conf 92
Cc1cc(C)c(S(=O)(=O)ON2C(=O)c3ccccc3C2=O)cc1C	FAS-TE inh 91 | FAS-TE conf 95
O=C(CN1CCN(S(=O)(=O)c2ccc(Cl)cc2)CC1)c1ccc(O)c(O)c1	none (no result: ADAM17 inh, ADAM10 inh)
COc1cc(/C=N/Nc2nc(C)cc(C)n2)ccc1OC(=O)c1ccco1	none
Cn1ccnc1/C(=N\NC(=O)c1ccc(O)cc1)c1cccc([N+](=O)[O-])c1	none
CCOC(=O)c1ccsc1NC(=O)c1ccco1	none
O=C(c1ccc(F)cc1)N1CCN(c2ccc([N+](=O)[O-])cc2-n2cccc2)CC1	none
Cc1ccc(C(=O)NCC(=O)OCc2nnc(-c3ccc([N+](=O)[O-])cc3)o2)cc1	FAS-TE inh 68 (no result: GRIN3A LBD mod) | FAS-TE conf 53
N=C1/C(=C\c2ccc(SCc3ccco3)o2)C(=O)N=C2SC=NN12	none
CC(C)(O)C(=O)NNC(=S)Nc1cccc(C(F)(F)F)c1	none
C=CCNC(=S)/N=c1/scc(C)n1C	none
COCCn1c(=NC(=O)c2ccco2)sc2cc(C(=O)OC)ccc21	none
Nc1c(Cl)cc(Cl)cc1C(=O)OCC(=O)N1CCOCC1	none
Cc1ccc(NC(=O)CSc2ccccc2NC(=O)c2ccccc2)cc1Cl	none
COc1ccc(-c2cc(C)no2)cc1S(=O)(=O)N1CCN(c2ccc([N+](=O)[O-])cc2)CC1	FAS-TE inh 50 | FAS-TE conf inactive
Cc1cc(NC(=O)c2ccc(C)c([N+](=O)[O-])c2)no1	none
O=C(NCc1ccc2c(c1)OCO2)c1ccc2c(c1)N(Cc1c(F)cccc1Cl)C(=O)CS2	FAS-TE inh 54 | FAS-TE conf 33
CCOC(=O)c1c(NC(=O)c2ccc(N3C(=O)[C@@H]4[C@H](C3=O)[C@H]3C=C[C@@H]4C3)cc2)sc2c1CC(C)CC2 (some centres not stated)	FAS-TE inh 51 | FAS-TE conf inactive
c1ccc2c(c1)CN1C(=N2)COc2ccccc2C1c1nc2ccccc2[nH]1 (configuration not stated)	none (no result: GRIN3A LBD mod)
COC(=O)C1=C(C(=O)OC)[C@@H]2N(Cc3ccccc3)c3ccccc3[C@@]23C[C@@H](C(=O)OC)N(C(=O)c2cc(C)oc2C)C3=N1	FAS-TE inh 59 | FAS-TE conf inactive
Cc1nn(-c2ccc([N+](=O)[O-])cc2)c2c1C(c1ccc(OC(F)F)cc1)N1C(=N2)C(=O)Nc2ccccc21 (configuration not stated)	FAS-TE inh 86 | FAS-TE conf inactive
C[C@H](CO)N1C[C@H](C)[C@@H](CN(C)S(=O)(=O)c2ccccc2)Oc2c(NC(=O)Nc3ccccc3)cccc2C1=O	none
COc1ccc(-n2c(SCC(=O)N3CCCC3)nnc2-c2ccncc2)cc1	none (no result: aDG glyco up, GRIN3A LBD mod, FAS-TE inh)
O=C(O)CCC(=O)OC1CC2CCC1C2 (configuration not stated)	none
O=C(/C=C/c1cccc([N+](=O)[O-])c1)NCCSCc1ccc(Cl)cc1Cl	FAS-TE inh 59 | FAS-TE conf 58
CC1CCCC(C)N1C(=O)CSc1nnnn1-c1cccc2c1CCCC2 (configuration not stated)	none
COc1ccc(S(=O)(=O)N(C)C[C@H]2Oc3c(NC(=O)Nc4ccccc4)cccc3C(=O)N([C@H](C)CO)C[C@@H]2C)cc1	none
CC(=O)Nc1ccc(S(=O)(=O)NCCNS(=O)(=O)c2ccc(NC(C)=O)cc2)cc1	none
Cc1cc(C)c(NC(=O)COC(=O)C2CCN(c3ccc(C(F)(F)F)cn3)CC2)c(Cl)c1	none
COc1ccc(Cl)cc1-c1cc(C(=O)NCc2ccc(C(F)(F)F)cc2)[nH]n1	FAS-TE inh 56 (no result: GRIN3A LBD mod) | FAS-TE conf 55
CCOc1ccc(N(CC(=O)NC2CCCCCC2)S(=O)(=O)c2ccccc2)cc1	none
CC(OC(=O)c1cccc([N+](=O)[O-])c1)C(=O)N1CCc2ccccc21 (configuration not stated)	FAS-TE inh 77 | FAS-TE conf 59
CS(=O)(=O)N1CCc2cc(-c3csc(NC(=O)Cc4ccccc4)n3)ccc21	FAS-TE inh 64 | FAS-TE conf 58
O=C(CN(C(=O)C1CSC(=O)C1)c1ccc(F)cc1)NCc1ccc2c(c1)OCO2 (configuration not stated)	none
COCC(=O)Nc1ccc(Nc2ccccc2)cc1	none
CCOc1ccc(-n2c(SCc3ccc([N+](=O)[O-])cc3)nnc2-c2ccccc2)cc1	FAS-TE inh 63 | FAS-TE conf 56
COC(=O)c1cc(C(=O)NCc2ccc3c(c2)OCO3)cc([N+](=O)[O-])c1	FAS-TE inh 59 | FAS-TE conf 71
CCCOc1ccc(N2C(=O)CC(SC(=N)N3N=C(c4ccccc4)CC3c3ccccc3)C2=O)cc1 (configuration not stated)	FAS-TE inh 69 | FAS-TE conf inactive
CCC(Oc1ccccc1)C(=O)Nc1ccccc1C(=O)N1CCCCC1 (configuration not stated)	none
O=C(Cn1nc2ccccc2n1)N/N=C/c1cc([N+](=O)[O-])ccc1O	FAS-TE inh 57 | FAS-TE conf 75
CC1Cc2cc(-c3csc(NC(=O)Cc4cccs4)n3)ccc2N1S(C)(=O)=O (configuration not stated)	FAS-TE inh 51 | FAS-TE conf 53
O=C(Nc1cccc(S(=O)(=O)N2CCCCC2)c1)c1ccc2c(=O)n3c(nc2c1)CCCCC3	FAS-TE inh 60 | FAS-TE conf inactive
O=C(NCC1CC1)c1cc2c(c(-c3cccc(-c4ccccc4F)c3)n1)[C@H](CCO)N(C(=O)CC1CC1)C2	none (no result: GRIN3A LBD mod)
Cc1ccc2cc3cc(C(=O)N4CCCCC4C)oc3nc2c1 (configuration not stated)	FAS-TE inh 84 | FAS-TE conf 61
